Bioassay records from PubChem BioAssay.
The list is not random: actives were taken first. Their share in the collection is about 2%.
Abeta yeast res = qHTS for compounds that reverse cellular toxicity of Amyloid beta (A-beta) peptide in yeast: Primary Screen; yeast expressing A-beta42, growth rescue, OD600, 48 h; response scale: 0% DMSO, 100% iron-clioquinol control; AID 1347071, 2019; Potency, µM (series often up to 46.1 µM), actives largely listed as activators; 410,000 tested, 0.063% active; also: nearly all actives have a fitted effect of over 55% in size
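Growth rescue measured by 600 nm absorbance after 48 h yeast culture at 30 C with compound. Values normalized between DMSO and an equimolar ferric chloride plus clioquinol control.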
aSyn rescue = qHTS of alpha-syn Inhibitors; Yeast expressing alpha-synuclein, growth rescue, BacTiter-Glo, 24 h; Potency, µM (series often up to 46.1 µM), actives largely listed as activators; 370,000 tested, 0.14% active; also: nearly all actives have a fitted effect of over 65% in size
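Rescue of yeast growth: cells expressing toxic alpha-synuclein, induced in galactose at OD600 0.02, incubated with compound 24 h at 30 C. ATP luminescence quantified growth; inhibitors of toxicity appear as activators.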
IDH1 R132H inh = qHTS for Inhibitors of mutant isocitrate dehydrogenase 1 (IDH1): qHTS; IDH1-R132H enzyme, NADPH consumption, diaphorase/resazurin fluorescence; Potency, µM (highest dose often 76.6 µM), hits mostly inhibitors; 390,000 tested, 0.093% active; also: nearly all actives have a fitted effect of over 65% in size
Target sequence (O75874 whole entry R132H, stated change not applied): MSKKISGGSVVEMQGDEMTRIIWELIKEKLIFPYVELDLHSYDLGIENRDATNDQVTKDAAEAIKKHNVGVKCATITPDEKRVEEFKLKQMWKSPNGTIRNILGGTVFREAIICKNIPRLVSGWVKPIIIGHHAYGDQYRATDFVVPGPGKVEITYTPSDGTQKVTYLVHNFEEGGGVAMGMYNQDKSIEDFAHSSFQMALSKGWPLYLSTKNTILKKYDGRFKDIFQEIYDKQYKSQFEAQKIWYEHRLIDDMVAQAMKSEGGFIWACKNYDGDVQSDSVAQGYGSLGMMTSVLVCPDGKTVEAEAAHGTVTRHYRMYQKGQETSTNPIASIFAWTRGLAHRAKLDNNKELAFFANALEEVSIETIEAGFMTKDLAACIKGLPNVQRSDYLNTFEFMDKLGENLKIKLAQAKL
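IDH1-R132H (0.5 ug/mL) preincubated 30 min with compound, then NADPH (0.016 mM) and alpha-KG (2 mM) added; 80 min at RT, pH 7.5. Remaining NADPH coupled via diaphorase/resazurin to fluorescence (540/590 nm); concentration-response curves normalized to no-enzyme control.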
TDP-43 yeast inh = qHTS of TDP-43 Inhibitors; TDP-43 expressing yeast growth rescue, BacTiter-Glo, 24 h; AID 652104, 2013; 410,000 tested, 1.8% active; Potency, µM (top dose mostly 46.1 µM), most hits filed as activators; also: nearly all actives have a fitted effect of over 50% in size
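Cell-based yeast growth screen: TDP-43 expression induced in galactose, inoculum OD600=0.02 after raffinose pregrowth to mid-log. Read-out BacTiter-Glo luminescence at 24 hr, 30 deg C; inhibition of toxicity seen as signal increase.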
FUS suppressor = qHTS for Suppressors of FUS Proteinopathy: Primary screen using FUS-linked yeast assay. 390,000 tested, 0.24% active. Potency, µM (doses to about 76.6 µM), most hits filed as activators. S. cerevisiae FUS-expressing, growth rescue, OD600, 24 h; also: nearly all actives have a fitted effect of over 55% in size
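Cultures pregrown in 2.5% raffinose medium are shifted to minimal medium containing 2% galactose to express toxic FUS. Compounds are tested at several concentrations. After 24hr at 30C, growth is quantified at 600 nm absorbance.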
LDHA block = qHTS assay for inhibitors of human lactate dehydrogenase. L-lactate dehydrogenase A chain (Homo sapiens), P00338. activity change, % (values are at about 110 or 230 µM). 480,000 tested, 0.15% active. purified LDHA, NADH/diaphorase-resazurin fluorescence; hits give low values. AID 1347041, 2019; in the data active = activity change below about -30%; inconclusive = mostly about -25% to -30%
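Remaining NADH was detected by diaphorase (0.133 mg/mL) converting 37 µM resazurin to fluorescent resorufin, read at 0 and 20 minutes. The preceding 5-minute room-temperature reaction used 2 nM LDHA, 0.2 mM sodium pyruvate and 0.06 mM NADH at pH 7.4.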
IDH1 autofl = qHTS for Inhibitors of mutant isocitrate dehydrogenase 1 (IDH1): Cherrypicks Autofluorescence Interference. shares compounds with IDH1 R132H inh. Resorufin detection reagent fluorescence interference, cell-free. inhibition of signal, % at 51.2 µM. 750 tested, under 10 active
IDH1 WT = qHTS for Inhibitors of mutant isocitrate dehydrogenase 1 (IDH1): Cherrypicks in WT IDH1 | shares compounds with IDH1 R132H inh | AID 623995, 2012 | 750 tested, 9% active | Potency, µM (titrated, usually from 115 µM), most hits filed as inhibitors | WT IDH1 enzyme, NADPH diaphorase/resazurin fluorescence; also: nearly all actives have a fitted effect of over 55% in size
Target sequence (O75874 whole entry, looked up): as the sequence (O75874 whole entry R132H, stated change not applied) above, with H132R counted along it
IDH1 R132H conf = qHTS for Inhibitors of mutant isocitrate dehydrogenase 1 (IDH1): Confirmation of Cherrypicks; shares compounds with IDH1 R132H inh; IDH1 R132H enzyme, NADPH diaphorase/resazurin fluorescence; Potency, µM (top dose mostly 76.6 µM), usual class: inhibitors; 750 tested, 83% active; also: nearly all actives have a fitted effect of over 50% in size
Numbers stand for hits; – = inactive; ? = inconclusive; · = not tested or not shown; [ ] = dose if it differs, or a comment. Unless noted, calls follow the shape of the dose curve; as a rule, active = well fitted curve in the direction sought with a large enough effect; inconclusive = small, poorly fitted or top-dose-only effect, or another doubt; inactive = no such curve, though single readings can be large; an effect the other way counts as inactive or inconclusive.

SMILES | Abeta yeast res | aSyn rescue | IDH1 R132H inh | TDP-43 yeast inh | FUS suppressor | LDHA block | IDH1 autofl | IDH1 WT | IDH1 R132H conf
Cc1ccc(N(C(=O)c2snc(C(N)=O)c2N)C(C(=O)NC2CCCC2)c2ccc(C)o2)cc1 (stereo not given) | – | – | ? | – | – | – | – | – | 20µM
C=CCn1c(SCC(=O)N2CCN(C(=O)c3ccco3)CC2)nc2sc(CC)cc2c1=O | – | – | ? | – | – | – | – | – | 18µM
O=C(O)Cc1ccc(NC(=S)Nc2cccc(Cl)c2Cl)cc1 | – | – | – | – | ? | – | · | · | ·
COc1ccc(C2C(C#N)=C3NC(=O)c4c(sc5c4CCCCC5)N3C3=C2C(=O)CC(C)(C)C3)cc1 (stereo not given) | – | – | ? | – | ? | – | – | – | –
CCc1ccc(C(=O)NCc2ccco2)o1 | · | · | · | · | · | – | · | · | ·
Cc1ccccc1C(C(=O)NCc1ccco1)N(CC1CCCO1)C(=O)Cn1nnc2ccccc21 (stereo not given) | – | – | ? | – | – | – | – | – | 40µM
COc1cc(C2C3CN(C)CC=C3C(C#N)=C(N)C2(C#N)C#N)ccc1OC(C)C (stereo not given) | – | – | ? | – | – | – | – | – | –
O=C(Nc1ccccc1C(F)(F)F)Nc1c(NC2CCCC2)c2ccccc2oc1=O | · | · | · | · | · | – | · | · | ·
CCN(CC)c1ccc2c(C)c(Cl)c(=O)oc2c1 | – | – | – | –[9.22 µM] | – | – | · | · | ·
Cc1ccc(CNC(=O)Cc2csc3ccccc23)cc1 | – | · | – | – | – | – | · | · | ·
CC1(c2ccccc2)O[C@@H]2C[C@H]3[C@@H]4CCC5=CC(=O)C=C[C@]5(C)[C@@]4(F)[C@@H](O)C[C@]3(C)[C@]2(C(=O)CO)O1 (stereo not given in full) | – | – | 29µM | – | – | – | – | – | 5µM
CC(=O)Nc1ccc(SCC(O)COc2ccccc2C(C)(C)C)cc1 (stereo not given) | · | · | · | · | · | – | · | · | ·
c1cn2cc(-c3ccc4c(c3)OCO4)nc2s1 | – | · | 23µM | ? | – | – | – | – | 50µM
CC(=O)C1=C(c2cccc([N+](=O)[O-])c2)N(C(C)=O)n2c(C)nnc2S1 | – | – | 21µM | ? | – | ? | – | – | 3.2µM
COc1ccc(-c2cc(-c3nnc(COC(=O)c4ccc(O)cc4)o3)c3ccccc3n2)cc1OC | – | – | ? | – | – | – | – | – | ?
CCOC(=O)C1CCN(C(c2cccnc2)c2c(NC(=O)c3ccco3)sc(C)c2C)CC1 (stereo not given) | – | – | ? | 14µM | · | – | – | – | 28µM
NSc1nc(N)c2nc(-c3ccccc3)c(-c3ccccc3)nc2n1 | – | – | ? | – | – | – | – | – | 22µM
O=c1cc(CN2CCc3ccccc32)nc2sccn12 | – | – | 31.6µM | ? | ? | – | – | ? | 50.1µM
Cc1cc(-n2c(=S)sc3c(=O)n(-c4ccc(F)cc4)c(SCC(=O)O)nc32)ccc1Cl | – | – | 26µM | – | – | – | – | ? | 7.9µM
CCOC(=O)COc1ccc(/C=N/NC(=O)C(O)(c2ccccc2)c2ccccc2)cc1 | · | · | · | · | · | – | · | · | ·
COc1ccc2sc(-c3ccc(N(C)C)cc3)c(C#CC(C)(C)O)c2c1 | – | – | – | – | – | – | · | · | ·
Cc1ccc(/C=C/C(=O)c2c(C)nc3ccc(Br)cc3c2-c2ccccc2)o1 | · | · | · | · | · | – | · | · | ·
CN(CC#CC1(C)CCCC(C)(C)O1)Cc1ccccc1 (stereo not given) | · | · | · | · | · | – | · | · | ·
O=C(CCl)c1ccc(Cc2ncc(C(F)(F)F)cc2Cl)s1 | – | – | ? | – | – | – | – | ? | 22µM
CCOCCOC(=O)c1nc2ccccc2nc1Nc1ccc(Cl)cc1 | · | · | · | · | · | – | · | · | ·
SMILES | Abeta yeast res | aSyn rescue | IDH1 R132H inh | TDP-43 yeast inh | FUS suppressor | LDHA block | IDH1 autofl | IDH1 WT | IDH1 R132H conf
CC(=O)N1c2ccc(Cl)cc2C2C=CCC2C1c1cccc2ccccc12 (stereo not given) | – | – | 14.7µM | – | · | – | – | 39.8µM | 6.31µM
COC(=O)c1ccc(NC(=O)C2CCN(c3oc(-c4ccco4)nc3C#N)CC2)cc1 | · | · | · | · | · | – | · | · | ·
Cc1ccccc1/C=C/C(=O)c1ccc([N+](=O)[O-])o1 | – | – | ? | – | – | – | – | 40µM | ?
CCOC(=O)c1cc(-c2ccc(/C=C3/C(=O)N(c4ccc(C(=O)O)cc4)N=C3C)o2)ccc1Cl | – | – | ? | – | – | – | – | 5µM | 1.3µM
CC(NC(=O)CSc1cc(F)ccc1F)c1nc2ccccc2[nH]1 (stereo not given) | · | · | · | · | · | – | · | · | ·
Cc1cccc(N(C(=O)c2snc(C(N)=O)c2N)C(C(=O)NC2CCCC2)c2ccc(C)o2)c1 (stereo not given) | – | – | ? | – | – | – | – | – | 25.1µM
Cc1cccc(/C=C/C(=O)c2ccc([N+](=O)[O-])o2)c1 | – | – | 4.5µM | – | – | – | – | 22µM | 2µM
COc1ccccc1C(=O)N1CCN(C(=O)c2ccncc2)CC1 | – | – | – | – | – | – | · | · | ·
Fc1ccc(Nc2nc(NCc3ccco3)c3ccccc3n2)cc1 | – | – | ? | ? | – | – | – | – | 28µM
CC(=O)c1ccc(NS(=O)(=O)c2cccc(S(=O)(=O)c3ccc(Cl)cc3)c2)cc1 | – | · | ? | – | – | – | – | – | 45µM
COc1ccc(C2C(C#N)=C(N)N(c3sc4c(c3C#N)CCCC4)C3=C2C(=O)CC(C)(C)C3)cc1OC (stereo not given) | – | – | ? | – | ? | – | – | – | –
O=C(COC(=O)COc1ccc2c(c1)CCC2)NC1CCCCC1 | · | · | · | · | · | – | · | · | ·
COc1c2c(cc3oc(=O)ccc13)OC(C)(C)C=C2 | – | – | – | ? | – | – | · | · | ·
